{"source": "PubChem BioAssay (EPA / NIEHS)", "note": "Records with an inconclusive call do not appear. The source made the active and inactive calls. Rule for the calls: active = hit-call score of the fitted dose curve at least 0.9, where 1 is the maximum; inconclusive = response in the unintended direction; inactive = score below 0.9."}
{"test_system": "not listed separately", "assay": "TOX21_p53_BLA_p4_viability: Viability Assessment in the Tox21 HCT-116 p53 Agonism Beta-lactamase Assay, Phase 4 (AID 2283597);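 note: hits lower the luminescence signal meaning cytotoxicity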", "procedure,_shortened": "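Cells plated, 5 h pre-incubation; DMSO compounds pinned (217-fold dilution); 16 h, 37C/5% CO2; CCF4-AM 2 h RT; CellTiter-Glo 30 min RT; luminescence read.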"}
{"smiles": "CC(CN1c2ccccc2Sc2ccc(S(=O)(=O)N(C)C)cc21)N(C)C", "note": "(centres undefined)", "outcome": "inactive"}
{"smiles": "Nc1ccc([N+](=O)[O-])c(N)c1", "outcome": "inactive"}
{"smiles": "CO[C@H]1/C=C/O[C@@]2(C)Oc3c(C)c(O)c4c(O)c(c5c(nc6cc(C)ccn65)c4c3C2=O)NC(=O)/C(C)=C\\C=C\\[C@H](C)[C@H](O)[C@@H](C)[C@@H](O)[C@@H](C)[C@H](OC(C)=O)[C@@H]1C", "outcome": "inactive"}
{"smiles": "CCCCCCCCCCCCOCCCN", "outcome": "inactive"}
{"smiles": "FC(F)(F)c1ccccc1Cl", "outcome": "inactive"}
{"molecular_target": "Cellular tumor antigen p53 (Homo sapiens) (UniProt P04637)", "sequence (P04637 whole entry, looked up)": "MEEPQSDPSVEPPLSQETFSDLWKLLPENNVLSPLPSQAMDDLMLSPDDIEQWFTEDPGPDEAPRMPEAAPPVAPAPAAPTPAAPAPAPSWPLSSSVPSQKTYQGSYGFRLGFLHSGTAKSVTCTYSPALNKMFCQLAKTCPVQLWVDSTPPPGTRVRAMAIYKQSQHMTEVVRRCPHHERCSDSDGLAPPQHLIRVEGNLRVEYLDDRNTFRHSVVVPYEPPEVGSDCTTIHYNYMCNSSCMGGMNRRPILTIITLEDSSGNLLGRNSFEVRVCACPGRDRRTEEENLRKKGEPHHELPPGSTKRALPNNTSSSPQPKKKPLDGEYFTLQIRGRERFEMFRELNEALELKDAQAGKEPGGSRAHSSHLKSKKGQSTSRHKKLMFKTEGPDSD", "assay": "TOX21_p53_BLA_p5_ratio: Tox21 HCT-116 p53 Agonism Beta-lactamase Assay, Ratio, Phase 5 (AID 2283599)", "procedure,_shortened": "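HCT-116 cells carrying a p53-inducible beta-lactamase reporter were seeded at 4000 cells/well and dosed after 5 h with compound in DMSO (217-fold dilution). After 16 h at 37C, CCF4-AM substrate was added for 2 h, and the 460/530 nm emission ratio was scored as gain-of-signal versus DMSO.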"}
{"smiles": "Cc1ccc(CO)cc1", "outcome": "inactive"}
{"smiles": "c1ccc2c(CCC3CCNCC3)c[nH]c2c1", "outcome": "inactive"}
{"smiles": "CN[C@H]1CCc2cc(OC)c(OC)c(OC)c2-c2ccc(OC)c(=O)cc21", "outcome": "inactive"}
{"smiles": "CCCCC(=O)N(Cc1ccc(-c2ccccc2-c2nn[nH]n2)cc1)[C@@H](C(=O)O)C(C)C", "outcome": "inactive"}
{"smiles": "Clc1ccc2nsnc2c1NC1=NCCN1", "outcome": "inactive"}
{"smiles": "Cc1ccc2ccccc2c1[N+](=O)[O-]", "outcome": "inactive"}
{"smiles": "O=Nc1ccc(NO)cc1", "outcome": "inactive"}
{"smiles": "CN(C)CCC=C1c2ccccc2C(C)(C)c2ccccc21", "outcome": "inactive"}
{"smiles": "CCCCCC[C@@H](O)C/C=C\\CCCCCCCC(=O)OC", "outcome": "inactive"}
{"smiles": "CO[C@@]1(NC(=O)CSC[C@@H](N)C(=O)O)C(=O)N2C(C(=O)O)=C(CSc3nnnn3C)CS[C@@H]21", "outcome": "inactive"}
{"smiles": "Nc1ccccc1S(=O)(=O)O", "outcome": "inactive"}
{"smiles": "c1cnc2cc3c(cc2n1)[C@@H]1CNC[C@H]3C1", "outcome": "inactive"}
{"smiles": "Cc1ccnc(NS(=O)(=O)c2ccc(N)cc2)n1", "outcome": "inactive"}
{"smiles": "NC(=O)[C@@H]1C[C@]2(NC(=O)NC2=O)c2cc(F)ccc2O1", "outcome": "inactive"}
